# Experimental data: the supplement of paper PMC8728848
# The full list was thinned out, with the strongest signals kept by preference.
# B1: Flo1 (Saccharomyces cerevisiae), P32768 (protein)
# chain: SGATEACLPAGQRKSGMNINFYQYSLKDSSTYSNAAYMAYGYASKTKLGSVGGQTDISIDYNIPCVSSSGTFPCPQEDSYGNWGCKGMGACSNSQGIAYWSTDLFGFYTTPTNVTLEMTGYFLPPQTGSYTFKFATVDDSAILSVGGATAFNCCAQQQPPITSTNFTIDGIKPWGGSLPPNIEGTVYMYAGYYYPMKVVYSNAVSWGTLPISVTLPDGTTVSDDFEGYVYSFDDDLSQSNCTVPDPSNY
# Key:
# Test in all cases: glycan array binding signal (z-score within array); higher = stronger binding
# Settings in all cases: glycan notation: IUPAC condensed, linker removed
# [1] = molecular target: Gal(b1-4)GlcNAc(b1-3)Gal(b1-4)GlcNAc(b1-3)Gal(b1-4)GlcNAc(b1-3)Gal(b1-4)GlcNAc(b1-2)[Gal(b1-4)GlcNAc(b1-3)Gal(b1-4)GlcNAc(b1-3)Gal(b1-4)GlcNAc(b1-3)Gal(b1-4)GlcNAc(b1-6)]Man(a1-6)[Gal(b1-4)GlcNAc(b1-3)Gal(b1-4)GlcNAc(b1-3)Gal(b1-4)GlcNAc(b1-3)Gal(b1-4)GlcNAc(b1-2)Man(a1-3)]Man(b1-4)GlcNAc(b1-4)[Fuc(a1-6)]GlcNAc
# In short: (§1)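 The binding signal is a Z-score computed within each array and averaged over linkers. Arrays of the same protein sequence at different concentrations or buffers were also averaged together. Data originate from 3228 arrays in the Consortium for Functional Glycomics database, kept only where the protein sequence was available.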
# [2] = molecular target: Gal(b1-4)GlcNAc(b1-6)Gal(b1-4)GlcNAc
# In short: as §1
# Gal3S(b1-3)GalNAc = molecular target: Gal3S(b1-3)GalNAc
# In short: as §1
# Gal3S(b1-4)GlcNAc6S = molecular target: Gal3S(b1-4)GlcNAc6S
# In short: as §1
# [3] = molecular target: Gal3S(b1-4)[Fuc(a1-3)]GlcNAc
# In short: as §1
# [4] = molecular target: Gal3S(b1-4)[Fuc(a1-3)]GlcNAc6S
# In short: as §1
# Gal6S(b1-4)GlcNAc6S = molecular target: Gal6S(b1-4)GlcNAc6S
# In short: as §1
# GalNAc(b1-4)Gal(b1-4)Glc = molecular target: GalNAc(b1-4)Gal(b1-4)Glc
# In short: as §1
# GalNAc3S(b1-4)GlcNAc = molecular target: GalNAc3S(b1-4)GlcNAc
# In short: as §1
# GalNAc4S6S(b1-4)GlcNAc = molecular target: GalNAc4S6S(b1-4)GlcNAc
# In short: as §1
# [5] = molecular target: GlcNAc(a1-4)Gal(b1-4)GlcNAc(b1-3)Gal(b1-4)[Fuc(a1-3)]GlcNAc(b1-3)Gal(b1-4)[Fuc(a1-3)]GlcNAc
# In short: as §1
# [6] = molecular target: GlcNAc(a1-6)Gal(b1-4)GlcNAc
# In short: as §1
# [7] = molecular target: GlcNAc(b1-2)Man(a1-3)[GlcNAc(b1-4)][GlcNAc(b1-2)Man(a1-6)]Man(b1-4)GlcNAc(b1-4)[Fuc(a1-6)]GlcNAc
# In short: as §1
# [8] = molecular target: GlcNAc(b1-3)Gal(b1-4)GlcNAc(b1-3)Gal(b1-4)GlcNAc(b1-3)Gal(b1-4)GlcNAc(b1-3)Gal(b1-4)GlcNAc(b1-2)Man(a1-3)[GlcNAc(b1-3)Gal(b1-4)GlcNAc(b1-3)Gal(b1-4)GlcNAc(b1-3)Gal(b1-4)GlcNAc(b1-3)Gal(b1-4)GlcNAc(b1-2)Man(a1-6)]Man(b1-4)GlcNAc(b1-4)[Fuc(a1-6)]GlcNAc
# In short: as §1
# [9] = molecular target: GlcNAc(b1-3)Gal(b1-4)GlcNAc(b1-6)[Gal(b1-3)]GalNAc
# In short: as §1
# [10] = molecular target: GlcNAc(b1-3)Gal(b1-4)GlcNAc(b1-6)[GlcNAc(b1-3)]Gal(b1-4)GlcNAc
# In short: as §1
# [11] = molecular target: GlcNAc(b1-4)[GlcNAc(b1-6)]GalNAc
# In short: as §1
# [12] = molecular target: Man(a1-2)Man(a1-2)Man(a1-3)Man
# In short: as §1
# Man(b1-4)GlcNAc = molecular target: Man(b1-4)GlcNAc
# In short: as §1
# [13] = molecular target: Neu5Ac(a2-3)Gal(b1-3)GalNAc(b1-3)Gal(a1-4)Gal(b1-4)Glc
# In short: as §1
# [14] = molecular target: Neu5Ac(a2-3)Gal(b1-3)[Fuc(a1-4)]GlcNAc(b1-3)Gal(b1-3)[Fuc(a1-4)]GlcNAc
# In short: as §1
# [15] = molecular target: Neu5Ac(a2-3)Gal(b1-4)GlcNAc(b1-2)[Neu5Ac(a2-3)Gal(b1-4)GlcNAc(b1-4)]Man(a1-3)[GlcNAc(b1-4)][Neu5Ac(a2-3)Gal(b1-4)GlcNAc(b1-4)Man(a1-6)]Man(b1-4)GlcNAc(b1-4)GlcNAc
# In short: as §1
# [16] = molecular target: Neu5Ac(a2-3)[GalNAc(b1-4)]Gal(b1-4)GlcNAc
# In short: as §1
# [17] = molecular target: Neu5Ac(a2-6)Gal(b1-4)GlcNAc(b1-3)GalNAc
# In short: as §1
# [18] = molecular target: Neu5Ac(a2-6)GlcNAc(b1-4)GlcNAc
# In short: as §1
# [19] = molecular target: Neu5Ac(a2-8)Neu5Ac(a2-3)Gal(b1-3)GalNAc(b1-4)[Neu5Ac(a2-3)]Gal(b1-4)Glc
# In short: as §1
# [20] = molecular target: Neu5Gc(a2-6)Gal(b1-4)GlcNAc
# In short: as §1
binder,measurement,setting,value
B1,glycan array binding signal (z-score),[1],1.44
same,glycan array binding signal (z-score),[2],-0.551
same,glycan array binding signal (z-score),Gal3S(b1-3)GalNAc,-0.392
same,glycan array binding signal (z-score),Gal3S(b1-4)GlcNAc6S,-0.289
same,glycan array binding signal (z-score),[3],-0.778
same,glycan array binding signal (z-score),[4],-0.547
same,glycan array binding signal (z-score),Gal6S(b1-4)GlcNAc6S,-0.216
same,glycan array binding signal (z-score),GalNAc(b1-4)Gal(b1-4)Glc,3.53
same,glycan array binding signal (z-score),GalNAc3S(b1-4)GlcNAc,-0.358
same,glycan array binding signal (z-score),GalNAc4S6S(b1-4)GlcNAc,3.28
same,glycan array binding signal (z-score),[5],2.23
same,glycan array binding signal (z-score),[6],-0.009
same,glycan array binding signal (z-score),[7],0.011
same,glycan array binding signal (z-score),[8],-0.202
same,glycan array binding signal (z-score),[9],-0.618
same,glycan array binding signal (z-score),[10],-2.82
same,glycan array binding signal (z-score),[11],-0.024
same,glycan array binding signal (z-score),[12],0.403
same,glycan array binding signal (z-score),Man(b1-4)GlcNAc,-0.306
same,glycan array binding signal (z-score),[13],-0.211
same,glycan array binding signal (z-score),[14],0.24
same,glycan array binding signal (z-score),[15],0.143
same,glycan array binding signal (z-score),[16],0.215
same,glycan array binding signal (z-score),[17],0.748
same,glycan array binding signal (z-score),[18],-0.394
same,glycan array binding signal (z-score),[19],1.62
same,glycan array binding signal (z-score),[20],-0.199
